# Results: PubChem BioAssay AID720609 (Broad Institute, 2013)
# Measured potencies and affinities stand elsewhere. Active and inactive are the calls of the source.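 The calls were made as follows: active = viability signal falls with a fitted half-maximal concentration at or below a set limit at all three treatment times; inconclusive = treatment times disagree, or a flat partial drop, or poor fit; inactive = inactive at every treatment time.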
# Experiment: HeLa cell viability over time, late-stage follow-up, mechanism study for HRAS target identification, CellTiter-Glo ATP luminescence, 8-48 h, dry powder (AID 720609)
# Settings: series mostly up to 35 µM
row,SMILES,outcome
1,CCC(=O)N(c1ccc(OC)c(Cl)c1)C(C(=O)NCCc1ccccc1)c1cccs1 (configuration not stated),inactive
2,Cc1onc(C(=O)N2CCN(C(c3ccncc3)c3ccncc3)CC2)c1[N+](=O)[O-],inactive
